# Measured values from the supplement of paper PMC9446081.
# ± gives the standard deviation of the averaged measurements.
# Biological target: T1, MurF (UniProt P11880)
# T1 sequence (whole entry): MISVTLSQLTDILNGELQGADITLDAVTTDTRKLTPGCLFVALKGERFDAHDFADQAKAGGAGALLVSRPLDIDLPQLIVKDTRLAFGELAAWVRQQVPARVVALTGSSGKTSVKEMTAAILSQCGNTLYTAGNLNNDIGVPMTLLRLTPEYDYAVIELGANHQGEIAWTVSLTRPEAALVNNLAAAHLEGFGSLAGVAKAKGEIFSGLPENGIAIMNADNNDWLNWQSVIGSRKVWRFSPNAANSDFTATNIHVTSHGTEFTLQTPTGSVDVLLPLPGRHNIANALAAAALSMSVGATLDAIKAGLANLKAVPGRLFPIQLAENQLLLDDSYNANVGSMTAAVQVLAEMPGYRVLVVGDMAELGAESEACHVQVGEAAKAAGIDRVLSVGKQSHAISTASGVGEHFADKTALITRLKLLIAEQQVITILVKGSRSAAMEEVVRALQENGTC
# Assay: relative enzymatic activity vs untreated control (fraction); higher = less inhibition
# Conditions: 100 µM; incubation time: 2 h at 37 C
# Description: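 In vitro enzymatic inhibition assays (ProFoldin kits) for 12 purified essential E. coli enzymes or complexes, each treated with 218 active antibacterial compounds at 100 µM for 2 h at 37°C. Read-outs were fluorescence or absorbance (phosphate detection, dye binding), converted to activity via standard curves and expressed relative to untreated DMSO controls.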
row,SMILES,relative enzymatic activity
1,CN(C)[C@@H]1C(=O)C(C(N)=O)=C(O)[C@@]2(O)C(O)=C3C(=O)c4c(O)cccc4[C@](C)(O)[C@H]3C[C@@H]12,0.983 ± 0.2
2,O=C1C=C2C(=CCOC2O)O1 (centres undefined),0.903 ± 0.18
3,CN(C)[C@@H]1C(=O)[C@H](C(N)=O)C(=O)[C@@]2(O)C(=O)[C@@H]3C(=O)c4c(O)cccc4[C@@](C)(O)[C@H]3C[C@@H]12,0.998 ± 0.19
4,Cc1nc2c(=O)n(C)c(=O)nc-2n(C)n1,0.965 ± 0.26
5,C[CH2][Hg][S]c1ccccc1C(=O)[O-].[Na+],0.982 ± 0.28
6,[O-][n+]1ccccc1[S][Zn][S]c1cccc[n+]1[O-],0.973 ± 0.15
7,CCCCCCCCCCCCCCCC[n+]1ccccc1.[Cl-],0.0685 ± 0.0074
8,Cc1c(N)nc([C@H](CC(N)=O)NC[C@@H](N)C(N)=O)nc1C(=O)N[C@H](C(=O)N[C@@H](C)[C@H](O)[C@@H](C)C(=O)N[C@@H](C(=O)NCCc1nc(-c2nc(C(=O)NCCC[S+](C)C)cs2)cs1)[C@@H](C)O)[C@@H](O[C@H]1O[C@H](CO)[C@H](O)[C@@H](O)[C@H]1O[C@H]1O[C@H](CO)[C@@H](O)[C@H](OC(N)=O)[C@@H]1O)c1c[nH]cn1,0.537 ± 0.75
9,CC(=O)[O][Hg][c]1ccccc1,1.08 ± 0.26
10,Cn1ncnc2c(=O)n(C)c(=O)nc1-2,0.797 ± 0.21
11,O=[N+]([O-])c1ccc(N(CCO)CCO)c2c1no[n+]2[O-],0.923 ± 0.15
12,CN1C(=O)[C@]23CC4=CC=C[C@H](O)[C@H]4N2C(=O)[C@@]1(CO)SS3,0.973 ± 0.26
13,CCCCCCCCCCCCCCCC[N+](C)(C)C.[Br-],0.112 ± 0.021
14,Oc1cc(Cl)ccc1Oc1ccc(Cl)cc1Cl,1.12 ± 0.27
15,CNC1C(O)C(OC2C(N)CC(N)C(OC3OC(C(C)O)C(O)C(O)C3N)C2O)OCC1(C)O (centres undefined),0.95 ± 0.18
16,CN[C@H]1C[C@@H](N)[C@H](O)[C@@H](O[C@@H]2O[C@H](CO)[C@H](O)[C@@H]3O[C@@]4(O[C@H]23)O[C@H]([C@@H](N)CO)[C@H](O)[C@H](O)[C@H]4O)[C@@H]1O,1.17 ± 0.035
17,CN(C)[C@@H]1C(=O)[C@@H](C(N)=O)C(=O)[C@@]2(O)C(=O)[C@H]3C(=O)c4c(O)ccc(Cl)c4[C@@](C)(O)[C@H]3C[C@@H]12,1.2 ± 0.021
18,CCn1cc(C(=O)[O-])c(=O)c2cc3c(cc21)OCO3.[K+],0.962 ± 0.22
19,CCCCCCCCCCCCCCCC[n+]1ccccc1,0.08 ± 0.011
20,O=S(=O)(O)O.Oc1cccc2cccnc12,0.951 ± 0.29
21,Cc1c(N)nc([C@H](CC(N)=O)NC[C@@H](N)C(N)=O)nc1C(=O)N[C@H](C(=O)N[C@@H](C)[C@H](O)[C@@H](C)C(=O)N[C@@H](C(=O)NCCc1nc(-c2nc(C(=O)NCCC[S+](C)C)cs2)cs1)[C@@H](C)O)[C@@H](O[C@H]1O[C@H](CO)[C@H](O)[C@@H](O)[C@H]1O[C@H]1O[C@H](CO)[C@@H](O)[C@H](OC(N)=O)[C@@H]1O)c1cnc[nH]1,1.15 ± 0.074
22,COP(=S)(OC)Oc1cc(Cl)c(Cl)cc1Cl,1.05 ± 0.2
23,CC(=O)Oc1ccc(Cl)c2cccnc12,0.983 ± 0.21
24,O=[N+]([O-])C(Br)(CO)CO,0.946 ± 0.23
